Experimental data as given in PubChem BioAssay.
For part of these data: Measured potencies and affinities stand elsewhere. Activity calls are given as the source filed them.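 The calls were made as follows, unless noted: active = fitted half-maximal concentration within 10 nM to 100 µM, steepness 0.5 to 2, significant signal drop, low assay interference; inactive = the rest.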

Assays:
[1] = molecular target: Cell division control protein 42 homolog (Homo sapiens) (UniProt P60953); experiment: inhibition of fluorescent GTP binding to constitutively active Cdc42 – biochemical, multiplex bead flow cytometry, Bodipy-FL-GTP, dose response (AID 1333;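 active = fitted half-maximal concentration within the tested dose range, moderate curve steepness, a statistically real signal drop, and little compound fluorescence or tag-binding interference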); conditions: bead-based flow cytometry; series mostly up to 100 µM
[2] = molecular target: Cell division control protein 42 homolog (Homo sapiens) (UniProt P60953); experiment: inhibition of fluorescent GTP binding to wildtype Cdc42 – biochemical, multiplex bead flow cytometry, Bodipy-FL-GTP, dose response (AID 1334;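 active = fitted half-maximal concentration within the tested range, moderate curve steepness, significant signal drop, and little compound fluorescence or bead-linkage interference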); conditions: bead-based flow cytometry, Bodipy-FL-GTP binding to GST-Cdc42; at 100 µM (top of the series) unless noted
[3] = molecular target: GTPase HRas (Homo sapiens) (UniProt P01112); experiment: Ras wt fluorescent GTP loading blockade – biochemical, wildtype, multiplex bead flow cytometry, dose response (AID 1335); conditions: bead-based flow cytometry, Bodipy-GTP binding to GST-Ras; at 100 µM (top of the series) unless noted
[4] = test system: Ras-related protein Rab-7a (dog), GTP binding; experiment: blockers of fluorescent GTP binding to Rab7 – biochemical, wildtype, multiplex bead flow cytometry, dose response (AID 1336; call rule not given here); conditions: bead-based flow cytometry; series mostly up to 100 µM
[5] = molecular target: Ras-related C3 botulinum toxin substrate 1 (Homo sapiens) (UniProt P63000); experiment: inhibition of wildtype Rac1 nucleotide loading – biochemical, multiplex bead flow cytometry, dose response (AID 1340;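 active = dose curve with midpoint inside tested range, moderate steepness, plateau gap beyond fit error, low compound glow and bead-link interference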); conditions: GST-Rac1 beads, Bodipy-FL-GTP binding; at 100 µM (top of the series) unless noted
[6] = molecular target: GTPase HRas (Homo sapiens) (UniProt P01112); experiment: blockade of GTP loading onto mutant Ras – biochemical, activated mutant, multiplex bead flow cytometry, dose response (AID 1341;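 active = dose-response curve with midpoint inside the tested range, moderate steepness, significant amplitude and little compound fluorescence or bead-attachment interference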;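 also: GST-tagged constitutively activated Ras mutant immobilized on beads and multiplexed with other GTPases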); conditions: bead-based flow cytometry, Bodipy-FL-GTP binding; series mostly up to 100 µM

Sequence of GTPase HRas (Homo sapiens) (P01112 whole entry, looked up): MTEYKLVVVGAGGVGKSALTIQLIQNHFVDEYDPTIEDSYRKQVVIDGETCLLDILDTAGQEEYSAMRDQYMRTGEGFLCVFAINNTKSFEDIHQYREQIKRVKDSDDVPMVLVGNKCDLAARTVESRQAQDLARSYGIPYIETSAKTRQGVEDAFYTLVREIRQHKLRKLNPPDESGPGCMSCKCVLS
Sequence of Cell division control protein 42 homolog (Homo sapiens) (P60953 whole entry, looked up): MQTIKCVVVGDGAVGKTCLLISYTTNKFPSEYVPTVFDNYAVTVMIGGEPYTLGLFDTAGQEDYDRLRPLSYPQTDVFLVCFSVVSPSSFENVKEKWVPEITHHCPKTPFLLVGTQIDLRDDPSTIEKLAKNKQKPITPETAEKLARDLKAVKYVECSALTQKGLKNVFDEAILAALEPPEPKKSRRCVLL

COCCN(C(=S)Nc1cc(C)ccc1C)C(C)c1cccnc1 (centres undefined)
outcome [1]: inactive | fluorescence, percent of control (lower = inhibition) [2]: 52.6% | GTP binding, percent of control [3]: 63.7% | outcome [4]: inactive | GTP binding signal, raw median fluorescence (lower = inhibition) (MCF (arbitrary fluorescence units)) [5]: 212 | outcome [6]: inactive

O=C1CS/C(=N/N=C2C3CC4CC(C3)CC2C4)N1
outcome [1]: inactive | fluorescence, percent of control (lower = inhibition) [2]: 48.5% | GTP binding, percent of control [3]: 68.2% | outcome [4]: inactive | GTP binding signal, raw median fluorescence (lower = inhibition) (MCF (arbitrary fluorescence units)) [5]: 214 | outcome [6]: inactive

Cn1cc([C@@H]2C[C@H]3CN(Cc4cccc(Cl)c4)C(=O)[C@]34CCCN24)c2ccccc21
outcome [1]: inactive | fluorescence, percent of control (lower = inhibition) [2]: 61.3% | GTP binding, percent of control [3]: 111% | outcome [4]: inactive | GTP binding signal, raw median fluorescence (lower = inhibition) (MCF (arbitrary fluorescence units)) [5]: 276 | outcome [6]: inactive

CCc1c(C)nc2c(C#N)c[nH]n2c1=O
outcome [1]: inactive | fluorescence, percent of control (lower = inhibition) [2]: 39% | GTP binding, percent of control [3]: 54.3% | outcome [4]: inactive | GTP binding signal, raw median fluorescence (lower = inhibition) (MCF (arbitrary fluorescence units)) [5]: 114 | outcome [6]: inactive

COc1ccc(OC)c(C(C(=O)NCc2ccco2)N(C(=O)Cn2nnc3ccccc32)C2CC2)c1 (centres undefined)
outcome [1]: inactive | fluorescence, percent of control (lower = inhibition) [2]: 47.2% | GTP binding, percent of control [3]: 58% | outcome [4]: inactive | GTP binding signal, raw median fluorescence (lower = inhibition) (MCF (arbitrary fluorescence units)) [5]: 0 | outcome [6]: inactive

O=C(O)Cc1coc2cc3c(cc12)CCC3
outcome [1]: inactive | fluorescence, percent of control (lower = inhibition) [2]: 29.9% | GTP binding, percent of control [3]: 79.1% | outcome [4]: inactive | GTP binding signal, raw median fluorescence (lower = inhibition) (MCF (arbitrary fluorescence units)) [5]: 251 | outcome [6]: inactive

O=C(O)/C=C\C(=O)Nc1cccc(C(=O)Nc2cccc(O)c2)c1
outcome [1]: inactive | fluorescence, percent of control (lower = inhibition) [2]: 38.6% | GTP binding, percent of control [3]: 84.2% | outcome [4]: inactive | GTP binding signal, raw median fluorescence (lower = inhibition) (MCF (arbitrary fluorescence units)) [5]: 162 | outcome [6]: inactive

O=C(CCc1ccccn1)N1CCCC(CNS(=O)(=O)c2cccs2)C1 (centres undefined)
outcome [1]: inactive | fluorescence, percent of control (lower = inhibition) [2]: 36.9% | GTP binding, percent of control [3]: 82.7% | outcome [4]: inactive | GTP binding signal, raw median fluorescence (lower = inhibition) (MCF (arbitrary fluorescence units)) [5]: 279 | outcome [6]: inactive

CCn1c(=N)c(S(=O)(=O)c2ccc(C)cc2)cc2c(=O)n3ccccc3nc21
outcome [1]: inactive | fluorescence, percent of control (lower = inhibition) [2]: 36.8% | GTP binding, percent of control [3]: 79.5% | outcome [4]: inactive | GTP binding signal, raw median fluorescence (lower = inhibition) (MCF (arbitrary fluorescence units)) [5]: 174 | outcome [6]: inactive
